Compounds with a hit are over-represented: about 2.1% of the library has one in this group of screens.
PvdQ inh: blocks Pseudomonas aeruginosa PvdQ acylase activity; hit rate 0.063% among 340,000; inhibition, % at 10 µM; purified PvdQ acylase, fluorescence plate reader; in the data active means inhibition above about 30%, passing the limit was not always enough;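 further: 0% = vehicle neutral wells and 100% = reference inhibitor wells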
ERAP1 inh: ERAP1 (human) enzyme inhibition; AID 652197; hit rate 0.15% among 340,000; recombinant ERAP1, Leu-AMC fluorescence, 60 min; Q9NZ08; inhibition, % at 10.7 µM;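 active means mean replicate inhibition of at least 30%, or all replicates individually reaching that 30% level; inactive means mean below 30% and not every replicate reaching it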;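 further: 0% = neutral control wells and 100% = L-leucinethiol positive control wells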
Target sequence (Q9NZ08 whole entry, looked up): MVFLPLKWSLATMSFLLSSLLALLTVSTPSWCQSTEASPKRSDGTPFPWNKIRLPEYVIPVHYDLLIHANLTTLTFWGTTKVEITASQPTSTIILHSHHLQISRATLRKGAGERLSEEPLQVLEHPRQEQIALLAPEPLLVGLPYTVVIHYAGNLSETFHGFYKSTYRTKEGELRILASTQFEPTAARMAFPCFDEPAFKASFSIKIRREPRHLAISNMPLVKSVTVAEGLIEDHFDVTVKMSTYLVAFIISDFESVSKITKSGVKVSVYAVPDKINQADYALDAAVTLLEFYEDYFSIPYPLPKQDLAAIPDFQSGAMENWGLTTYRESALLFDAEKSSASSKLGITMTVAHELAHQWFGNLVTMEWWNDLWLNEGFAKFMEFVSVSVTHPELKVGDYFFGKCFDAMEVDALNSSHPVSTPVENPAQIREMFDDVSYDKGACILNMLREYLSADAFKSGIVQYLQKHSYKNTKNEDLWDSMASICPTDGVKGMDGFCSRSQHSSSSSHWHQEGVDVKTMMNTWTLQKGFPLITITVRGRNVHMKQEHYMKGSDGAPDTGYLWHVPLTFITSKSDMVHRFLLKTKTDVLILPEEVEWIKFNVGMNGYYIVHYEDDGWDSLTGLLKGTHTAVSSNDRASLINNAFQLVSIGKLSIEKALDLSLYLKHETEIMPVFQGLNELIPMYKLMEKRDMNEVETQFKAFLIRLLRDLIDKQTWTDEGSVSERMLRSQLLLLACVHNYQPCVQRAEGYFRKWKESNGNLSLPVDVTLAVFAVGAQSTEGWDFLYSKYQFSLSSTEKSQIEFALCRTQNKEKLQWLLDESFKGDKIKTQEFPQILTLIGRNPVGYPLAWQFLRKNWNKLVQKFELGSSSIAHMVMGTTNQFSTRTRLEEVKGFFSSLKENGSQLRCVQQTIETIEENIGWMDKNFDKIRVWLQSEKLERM
CFTR F508del cor: correctors of CFTR F508del function in bronchial epithelial cells; CFBE cells, YFP halide quenching; stimulated with forskolin plus potentiator P3; % fluorescence drop versus neutral controls; hit rate 0.36% among 350,000; activity (quench increase), % at 7.58 µM;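 active means mean added fluorescence quench of at least 8% versus neutral control, with both replicates also reaching 8%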;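 further: cells transiently co-express mutant CFTR-F508del with the halide-sensitive YFP; corrector assay measuring rescue of mutant channel to the surface after 24 h compound exposure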
ARNT TACC3 PPI: disruptors of human ARNT/TACC3 interaction. Q9Y6A5. AlphaScreen His-ARNT PAS-B/GST-TACC3 binding, luminescence; TACC3 fragment carries E629A point mutation. inhibition, % at 9.99 µM. hit rate 0.66% among 390,000;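 active means mean inhibition of replicates at least 50% and at least half of replicates each reaching 50%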;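 further: 0% = complete ARNT plus TACC3 wells and 100% = ARNT alone without TACC3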
Ecoli rRNA inh: inhibitors of bacterial rRNA selective over humanized ribosomes; E. coli WT GFP vs humanized-ribosome RFP mutants, fluorescence, 24 h; stronger effect = lower value; DMSO median 0, no signal -100; GFP signal change (wild-type ribosome), % (no concentration beside the values); hit rate 1.6% among 350,000; AID 720706;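 active means significant combined selectivity score with lowered wild-type GFP, culture density cut under 30%, mutant RFP and density less affected; inactive means any of these conditions unmet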
* hit, by the source's call; ? = inconclusive; . = not tested or not shown.

SMILES	PvdQ inh	ERAP1 inh	CFTR F508del cor	ARNT TACC3 PPI	Ecoli rRNA inh
O=C(O)c1cc(S(=O)(=O)Nc2ccccc2Cc2ccccc2)ccc1Cl	-12	-2	-2	-18	-6
Cc1cc(Br)ccc1SCC(=O)OCC(=O)NCc1ccco1	-6	1	0	-3	-18*
COc1ccc(CC(=O)Nc2ccccc2N2CCCC2)cc1	-6	-2	-1	.	-23
CCc1cccc(NC(=O)CN(c2ccc(C)cc2)S(=O)(=O)c2c(C)noc2C)c1	0	1	-2	.	-31*
CCC(=O)Nc1nnc(-c2ccco2)o1	-6	-2	-1	8	12
Cc1ccc(C(=O)NNC(=S)NC(=O)COc2ccccc2)cc1	-15	7	-2	7	-10
CC(=O)c1c(C)nc2ccc(C)cc2c1-c1ccccc1	-11	-5	-2	-1	-36*
C#C[C@]1(O)CC[C@H]2[C@@H]3CCc4cc(OC)ccc4[C@H]3CC[C@@]21C	-7	-1	8.4*	-1	.
COC(=O)C[C@H]1CC[C@@H]2[C@H](COC[C@@H](O)CN2CCC(F)(F)F)O1	.	1	0	-12	-1
Cc1noc(C)c1S(=O)(=O)Nc1ccc2c(c1)CC(=O)N([C@H](C)CO)C[C@@H](C)[C@H](CN(C)S(=O)(=O)c1cn(C)cn1)O2	.	-2	1	-1	5
O=C(NCc1ccc(S(=O)(=O)NC2CCCCC2)s1)c1ccccc1	-7	3	-1	-8	-9
O=C1NC(CCc2ccccc2)C(=O)N1CCOc1ccccc1 (stereo not given)	-6	7	3	-6	-27*
Cc1c(/C=N/O)c2ccccn2c1C(=O)c1ccc(F)cc1	-2	-1	-1	-7	-28*
O=C(NCC[C@H]1CC[C@@H](NC(=O)C2CCCC2)[C@H](CO)O1)c1cc(Cl)cc(Cl)c1	.	-2	1	3	-8
O=C(O)CCc1nc(-c2ccc(Cl)cc2)no1	36*	.	.	8	.
O=c1[nH]c(=S)[nH]c2nc(-c3ccccc3)cnc12	-4	16	1	1	-13
CO[C@H](CN(C)Cc1cc(F)ccc1F)[C@H](C)CN([C@H](C)CO)S(=O)(=O)c1ccc(F)cc1	.	-5	0	3	-4
O=C(NCC[C@@H]1CC[C@H](NS(=O)(=O)c2ccc(Cl)cc2)[C@H](CO)O1)c1ccc2c(c1)OCO2	.	-3	-2	-1	-7
CCC(=O)N(C)C[C@H]1Oc2cc(C#CCOC)ccc2S(=O)(=O)N([C@@H](C)CO)C[C@H]1C	.	0	3	3	1
COC(=O)[C@]1(C)N[C@H](CN(C)S(=O)(=O)c2ccc(OC(F)(F)F)cc2)[C@@H]2C(=O)N(Cc3ccccc3)C(=O)[C@@H]21	-11	0	1	5	-21*
CCN(c1ccccc1)S(=O)(=O)c1ccc(OC)c(NC(=O)c2ccco2)c1	.	-2	3	.	-19*
O=C(c1cccnc1)N1C[C@H]2[C@@H](c3ccccc31)[C@@H](CO)N2C(=O)C1CCOCC1	.	-3	-3	-3	3
CN1C[C@H]2[C@@H](c3ccccc31)[C@H](CO)N2C(=O)C1CC1	.	-1	-2	7	3
COc1ccc(NC(=O)CSc2nncn2C)cc1	8	-4	-3	-9	9
Cc1[nH]c2ccccc2c1C(=O)CN1C(=O)C(=O)N(Cc2ccco2)C1=O	-10	33*	-1	1	4
SMILES	PvdQ inh	ERAP1 inh	CFTR F508del cor	ARNT TACC3 PPI	Ecoli rRNA inh
O=C(NN=C1CCCC1)c1cc(Cl)cc(Cl)c1O	-13	-1	-2	-2	-29*
Cc1ccc(OCC(=O)O/N=C(\N)Cc2cccs2)cc1C	5	.	.	-16	.
CCCCOc1ccc(N=Nc2ccc(N)nc2N)cn1	9	-1	0	22	-25*
Oc1ccc(-c2csc(-c3ccccc3)n2)cc1O	-3	-3	-1	9	-34*
O=C(N[C@H]1C=C[C@H](CC(=O)N2CCc3ccccc3C2)O[C@@H]1CO)C1CCC1	.	2	1	10	-1
C[C@@H]1CN([C@H](C)CO)S(=O)(=O)c2ccc(-c3cccnc3)cc2O[C@H]1CN(C)CC1CCOCC1	.	1	2	6	1
C[C@@H]1CN([C@@H](C)CO)C(=O)c2cccc(NC(=O)NC3CCCCC3)c2O[C@H]1CN(C)S(=O)(=O)c1ccc(Cl)cc1	.	1	-1	-9	-7
CC(/C=C1\SC(=S)N(C(C(=O)O)c2ccccc2)C1=O)=C\c1ccccc1 (stereo not given)	-4	30*	-2	9	-27*
Cn1nc(C(=O)Nc2ccc(Cl)c(S(=O)(=O)N3CCOCC3)c2)c2ccccc2c1=O	-6	0	0	11	23
CCCC(=O)NC(NC(=S)Nc1ccc(N=Nc2ccccc2)cc1)C(Cl)(Cl)Cl (stereo not given)	17	2	8.6*	-5	-18
CCN(Cc1ccccc1)S(=O)(=O)c1cc(C(=O)c2c(N)n(C)c(=O)n(C)c2=O)ccc1OC	-3	1	1	3	-37*
Cc1cc2ccccn2c1C(=O)Nc1cccc(Cl)c1	-12	1	-2	-3	-33*
COc1ccc(C(=O)NC(=S)NNC(=O)c2cnccn2)cc1OC	13	.	.	63*	.
O=C(Nc1nc(-c2ccccn2)cs1)c1ccc2c(c1)OCCO2	7	1	5	50*	-7
COc1cccc(S(=O)(=O)N2C[C@@H](O)COC[C@H]3O[C@H](CC(=O)N4CCOCC4)CC[C@@H]32)c1	.	-3	1	-31	4
O=C(NCc1ccc(Cl)cc1)c1cccc(S(=O)(=O)N2CCCC2)c1	-12	0	-3	3	-19*
O=C(CSc1ccc2nnc(-c3ccccn3)n2n1)Nc1ccccc1	-2	1	-5	47*	5
Cc1ccc(Nc2nc(-c3sc(C)nc3C)cs2)cc1	?	-3	19*	-1	0
O=[N+]([O-])c1cccc(-c2ccc(CN3CCN(c4ccccc4)CC3)o2)c1	0	-5	1	1	-4
CC1(C)NC(=O)N(CC(=O)OCC(=O)NC(=O)c2ccccc2)C1=O	-13	64*	-2	-8	4
Nc1cc2sc(-c3ccc(C(=O)O)cc3)nc2cc1Cl	-82	-28	-1	-4	-33*
COc1ccc(NC2=C(C(C)=O)C(c3ccccc3)C(C(C)=O)C(C)(O)C2)cc1 (stereo not given)	-7	5	-1	25	-27*
CCc1cc2c(nc1CC)CCCN2S(=O)(=O)c1ccc(OC)cc1	.	0	-2	.	-43
